# Source: PubChem BioAssay AID1159580 (chemical genetic matrix, 2015)
# The campaign covered roughly 5,500 compounds. About 2,000 (36%) were called active. Roughly 18% stayed inconclusive and do not appear here. This is one part of the list. Unmarked numbers belong to inactive results. Cut-off read from the data, not from the text of the source: active = normalized growth mostly below about 0.91 (no sharp cut-off); inconclusive = no clear call, values can overlap the other calls; inactive = mostly above about 0.92.
# Experiment: chemical genetic growth profiling, strain panel (AID 1159580);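 note: tested at 20 µM; growth read once vehicle control cultures reached saturation at 30 °C; 1 = growth at the plate median or of vehicle wells; lower values mean less growth of the strain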
# Settings: growth OD
smiles,measurement,setting,value
C=C(C)c1cc2cc(C(C)=O)c(O)cc2o1,normalized growth,"S. cerevisiae deletion strains, locus YJL187C, strain SWE1, hits give low values",0.994
same,normalized growth,"S. cerevisiae deletion strains, locus YJR066W, strain TOR1, hits give low values",0.886
same,normalized growth,"S. cerevisiae deletion strains, locus YKL009W, strain mrt4, hits give low values",0.939
same,normalized growth,"S. cerevisiae deletion strains, locus YKL068W, hits give low values",0.934 (active)
same,normalized growth,"S. cerevisiae deletion strains, locus YKL085W, strain MDH1 (second series), hits give low values",0.918 (active)
same,normalized growth,"S. cerevisiae deletion strains, locus YKL085W, strain MDH1, hits give low values",0.918 (active)
same,normalized growth,"S. cerevisiae deletion strains, locus YKL160W, strain elf1, hits give low values",0.92
same,normalized growth,"S. cerevisiae deletion strains, locus YKL190W, strain CNB1, hits give low values",0.954
same,normalized growth,"S. cerevisiae deletion strains, locus YKR001C, strain vps1, hits give low values",0.932
same,normalized growth,"S. cerevisiae deletion strains, locus YKR026C, strain gcn3, hits give low values",0.966
same,normalized growth,"S. cerevisiae deletion strains, locus YKR091W, strain srl3, hits give low values",0.979
same,normalized growth,"S. cerevisiae deletion strains, locus YLL001W, strain dnm1, hits give low values",0.916
same,normalized growth,"S. cerevisiae deletion strains, locus YLL026W, hits give low values",0.977
same,normalized growth,"S. cerevisiae deletion strains, locus YLL041C, strain sdh2, hits give low values",0.97
same,normalized growth,"S. cerevisiae deletion strains, locus YLR027C, strain aat2, hits give low values",0.964
same,normalized growth,"S. cerevisiae deletion strains, locus YLR039C, strain RIC1, hits give low values",0.831
same,normalized growth,"S. cerevisiae deletion strains, locus YLR058C, strain SHM2, hits give low values",0.948
same,normalized growth,"S. cerevisiae deletion strains, locus YLR102C, strain apc9, hits give low values",0.931
same,normalized growth,"S. cerevisiae deletion strains, locus YLR113W, strain HOG1, hits give low values",0.834 (active)
same,normalized growth,"S. cerevisiae deletion strains, locus YLR221C, strain rsa3, hits give low values",0.975
same,normalized growth,"S. cerevisiae deletion strains, locus YLR258W, strain gsy2, hits give low values",0.932
same,normalized growth,"S. cerevisiae deletion strains, locus YLR262C, strain YPT6 (second series), hits give low values",0.834 (active)
same,normalized growth,"S. cerevisiae deletion strains, locus YLR268W, strain sec22, hits give low values",0.945
same,normalized growth,"S. cerevisiae deletion strains, locus YLR320W, strain mms22, hits give low values",0.908
same,normalized growth,"S. cerevisiae deletion strains, locus YLR342W, strain FKS1 (second series), hits give low values",0.894
same,normalized growth,"S. cerevisiae deletion strains, locus YLR342W, strain FKS1, hits give low values",0.978
same,normalized growth,"S. cerevisiae deletion strains, locus YLR357W, strain rsc2, hits give low values",1.01
same,normalized growth,"S. cerevisiae deletion strains, locus YLR370C, strain arc18, hits give low values",0.971
same,normalized growth,"S. cerevisiae deletion strains, locus YLR371W, strain rom2, hits give low values",0.776 (active)
same,normalized growth,"S. cerevisiae deletion strains, locus YLR384C, strain iki3, hits give low values",0.977
same,normalized growth,"S. cerevisiae deletion strains, locus YLR418C, strain cdc73, hits give low values",0.861
same,normalized growth,"S. cerevisiae deletion strains, locus YML016C, strain PPZ1, hits give low values",0.906 (active)
same,normalized growth,"S. cerevisiae deletion strains, locus YML032C, strain rad52, hits give low values",0.942
same,normalized growth,"S. cerevisiae deletion strains, locus YML120C, strain ndi1, hits give low values",0.932
same,normalized growth,"S. cerevisiae deletion strains, locus YML124C, strain tub3, hits give low values",0.906 (active)
same,normalized growth,"S. cerevisiae deletion strains, locus YMR058W, strain fet3, hits give low values",0.954
same,normalized growth,"S. cerevisiae deletion strains, locus YMR078C, strain ctf18, hits give low values",0.909 (active)
same,normalized growth,"S. cerevisiae deletion strains, locus YMR125W, strain sto1, hits give low values",0.982
same,normalized growth,"S. cerevisiae deletion strains, locus YMR129W, hits give low values",0.966
same,normalized growth,"S. cerevisiae deletion strains, locus YMR205C, strain PFK2, hits give low values",0.906
same,normalized growth,"S. cerevisiae deletion strains, locus YMR223W, strain ubp8, hits give low values",0.967
same,normalized growth,"S. cerevisiae deletion strains, locus YMR231W, strain pep5, hits give low values",0.997
same,normalized growth,"S. cerevisiae deletion strains, locus YMR307W, strain GAS1, hits give low values",0.904
same,normalized growth,"S. cerevisiae deletion strains, locus YNL067W, strain RPL9B, hits give low values",0.986
same,normalized growth,"S. cerevisiae deletion strains, locus YNL071W, strain lat1, hits give low values",0.861 (active)
same,normalized growth,"S. cerevisiae deletion strains, locus YNL128W, strain TEP1, hits give low values",0.928
same,normalized growth,"S. cerevisiae deletion strains, locus YNL183C, strain NPR1, hits give low values",0.889
same,normalized growth,"S. cerevisiae deletion strains, locus YNL209W, strain ssb2, hits give low values",0.967
same,normalized growth,"S. cerevisiae deletion strains, locus YNL233W, strain BNI4, hits give low values",0.952
same,normalized growth,"S. cerevisiae deletion strains, locus YNL248C, strain rpa49, hits give low values",0.956
same,normalized growth,"S. cerevisiae deletion strains, locus YNL250W, strain rad50, hits give low values",0.932
same,normalized growth,"S. cerevisiae deletion strains, locus YNL271C, strain bni1, hits give low values",0.957
same,normalized growth,"S. cerevisiae deletion strains, locus YNL298W, strain CLA4, hits give low values",0.909 (active)
same,normalized growth,"S. cerevisiae deletion strains, locus YNL307C, strain MCK1, hits give low values",0.895 (active)
same,normalized growth,"S. cerevisiae deletion strains, locus YNL322C, strain KRE1 (second series), hits give low values",0.979
same,normalized growth,"S. cerevisiae deletion strains, locus YNR049C, strain mso1, hits give low values",0.976
same,normalized growth,"S. cerevisiae deletion strains, locus YNR052C, strain pop2, hits give low values",0.97
same,normalized growth,"S. cerevisiae deletion strains, locus YOL006C, strain TOP1, hits give low values",0.714
same,normalized growth,"S. cerevisiae deletion strains, locus YOL012C, strain htz1",0.842
same,normalized growth,"S. cerevisiae deletion strains, locus YOL147C, strain pex11, hits give low values",0.923 (active)
same,normalized growth,"S. cerevisiae deletion strains, locus YOR001W, strain rrp6, hits give low values",0.982
same,normalized growth,"S. cerevisiae deletion strains, locus YOR061W, strain CKA2, hits give low values",0.933
same,normalized growth,"S. cerevisiae deletion strains, locus YOR069W, strain VPS5, hits give low values",0.968
same,normalized growth,"S. cerevisiae deletion strains, locus YOR070C, strain gyp1, hits give low values",0.979
same,normalized growth,"S. cerevisiae deletion strains, locus YOR080W, strain dia2, hits give low values",0.984
same,normalized growth,"S. cerevisiae deletion strains, locus YOR083W, strain WHI5, hits give low values",0.929
same,normalized growth,"S. cerevisiae deletion strains, locus YOR106W, strain vam3, hits give low values",0.965
same,normalized growth,"S. cerevisiae deletion strains, locus YOR136W, strain idh2, hits give low values",0.943
same,normalized growth,"S. cerevisiae deletion strains, locus YOR144C, strain elg1, hits give low values",0.936
same,normalized growth,"S. cerevisiae deletion strains, locus YOR184W, strain ser1, hits give low values",0.845 (active)
same,normalized growth,"S. cerevisiae deletion strains, locus YOR231W, strain MKK1, hits give low values",0.93
same,normalized growth,"S. cerevisiae deletion strains, locus YOR265W, strain rbl2, hits give low values",0.96
same,normalized growth,"S. cerevisiae deletion strains, locus YOR270C, strain vph1, hits give low values",0.88
same,normalized growth,"S. cerevisiae deletion strains, locus YOR290C, strain snf2, hits give low values",0.893
same,normalized growth,"S. cerevisiae deletion strains, locus YOR316C, strain cot1, hits give low values",0.913 (active)
same,normalized growth,"S. cerevisiae deletion strains, locus YPL051W, strain arl3, hits give low values",0.917
same,normalized growth,"S. cerevisiae deletion strains, locus YPL078C, strain atp4, hits give low values",0.877 (active)
same,normalized growth,"S. cerevisiae deletion strains, locus YPL106C, strain sse1, hits give low values",0.895
same,normalized growth,"S. cerevisiae deletion strains, locus YPL240C, strain hsp82, hits give low values",0.961
same,normalized growth,"S. cerevisiae deletion strains, locus YPL256C, strain CLN2, hits give low values",0.897
same,normalized growth,"S. cerevisiae deletion strains, locus YPR119W, strain clb2, hits give low values",0.942
same,normalized growth,"S. cerevisiae deletion strains, locus YPR141C, strain kar3, hits give low values",0.906 (active)
same,normalized growth,"S. cerevisiae deletion strains, locus YPR163C, strain tif3, hits give low values",0.976
same,normalized growth,"S. cerevisiae deletion strains, locus YPR167C, strain met16, hits give low values",0.927
same,normalized growth,"S. cerevisiae deletion strains, strain wtn01, hits give low values",0.89 (active)
same,normalized growth,"S. cerevisiae strains, strain wild type, hits give low values",0.929
